Measurements as given in ChEMBL document CHEMBL4513216, “Probing the Open Global Health Chemical Diversity Library for Multistage-Active Starting Points for Next-Generation Antimalarials” (ACS Infect Dis, 2020).
The campaign covered roughly 69,000 compounds. About 8,600 (12%) showed an effect of 50% or more. Only a selection was taken, and strong results are over-represented in it overall.

test system: Plasmodium berghei; test: Screen against P. berghei liver stage (PbLuc), transformed with Luciferase, at 10uM; assay type: functional, HepG2; conditions: tested at 10 uM

| SMILES | INHIBITION |
| --- | --- |
| CCc1n[nH]c(C2CN(C(=O)c3cc(C(N)=O)cs3)CCO2)n1 (stereo unspecified) | -15.5% |
| Cc1nc(CN2C(=O)CCC23CCN(c2ncccc2C)CC3)cs1 | 37.2% |
| CN(Cc1ccccc1)C(=O)CN1CCCC(Cn2cncn2)C1 (stereo unspecified) | -25.9% |
| c1ccc(COC[C@@H]2CCC[C@@]23CNCCO3)nc1 | 72% |
| CC(NC(=O)NCCCO)c1ccc2c(c1)OCCO2 (stereo unspecified) | 52.1% |
| Cc1ccc(CN2CCn3c(CN4CCN(C)CC4)cnc3C2C)s1 (stereo unspecified) | 24.3% |
| CC(C)c1nc(-c2cc(C(=O)N3CCN(C)CC3)c3ccccn23)cs1 | 10.5% |
| O=S(=O)(c1ccccc1)N1CCC2(CCCN2Cc2ccccc2Cl)C1 (stereo unspecified) | 60.2% |
| COCCC(=O)N(C)Cc1nc(C(F)(F)F)cs1 | -26.8% |
| COc1nn(C)c2c1CCCN(C(=O)c1cccc3cccnc13)C2 | 14% |
| Cc1cc(C(=O)N2CCC(n3cc(CO)nn3)CC2)ccc1F | 39.3% |
| CC1CCCCN1CCNC(=O)NCc1ccc(C#N)cc1F (stereo unspecified) | 50.7% |
| CSCc1noc(CNC(=O)C2CCN(C3CCCCC3)CC2)n1 | 53.9% |
| Cc1ccccc1C1(C(=O)NCCN2CCCC(C)C2)CCOCC1 (stereo unspecified) | 49.8% |
| COc1cc(C(=O)NC(C)(C)CN2CCN(C)CC2)c2ccccc2n1 | 28.05% |
| COc1cccc(CN2CCOC(c3cnccn3)C2)c1F (stereo unspecified) | -18.9% |
| COCCOc1ccc(CNCC2CNc3cc(C)nn3C2)cn1 (stereo unspecified) | 25.995% |
| C[C@@H](NC(=O)c1cnccn1)c1c(-c2ccc(Cl)cc2)noc1C(=O)O | 26% |
| Cc1nc(CN(C)Cc2cc3c(cc2OC(F)F)OCO3)oc1C | 11.3% |
| CCOC(=O)CSc1nnc(C(N)CC(C)C)o1 (stereo unspecified) | -28.4% |
| Cc1ccc(OC2(C(=O)NC(C)Cc3ccncc3)CCNCC2)cc1 (stereo unspecified) | 26.7% |
| c1ccc(-c2cc(CN3C[C@H]4CC[C@@H](C3)N(CC3CCC3)C4)on2)cc1 | 86.8% |

| SMILES | INHIBITION |
| --- | --- |
| Cc1c(C(=O)N2CCC(C(=O)c3nc4ccccc4s3)CC2)cnn1C | 11.025% |
| O=S(=O)(CC1CCCO1)Nc1cc(Cl)ccc1-n1cccn1 (stereo unspecified) | -15.5% |
| Cc1nc2ccccc2n1Cc1cc(C(=O)NC2CCOC2)no1 (stereo unspecified) | 11.1% |
| Cn1c2c(ccc1=O)CC(NS(C)(=O)=O)CC2 (stereo unspecified) | 45.5% |
| COc1ncccc1CNC(=O)Nc1cccnc1N1CCCC1 | 43.3% |
| CC(C)C(=O)Nc1cccc(OCC(=O)NCc2ccccc2F)c1 | 40.6% |
| Cc1cc(NC(=O)CN2C(=O)CC(C)(C)c3ccccc32)no1 | 29.7% |
| CCN1CCn2c(C)cnc2C12CCN(C(=O)COC)CC2 | -6.05% |
| CCCc1n[nH]c(C2CN(C(=O)Cn3ccccc3=O)CCO2)n1 (stereo unspecified) | 48.4% |
| Nc1cccnc1N1CCCCCC1 | -12.1% |
| CCc1nc2ccccc2c(=O)n1CC1(O)CCN(C(=O)COC)CC1 | 7.52% |
| COC[C@@H]1CN(C)C(=O)[C@@H]2CCN(Cc3ccco3)CC[C@H]12 | 54.1% |
| COCc1noc(Cc2c(C)nn(C)c2C)n1 | 28.5% |
| COc1ccc(-c2ccc(C3CNCCO3)nc2)cc1 (stereo unspecified) | 91.6% |
| CC(C)n1nc2c(cc1=O)CN(c1ncnc3ccccc13)CC2 | 94.5% |
| CCSCCC(C)N(C)C(=O)c1ccc(C)o1 (stereo unspecified) | 85.2% |
| CCc1nccn1CCC(=O)N1CCCC1c1ccc(F)cc1 (stereo unspecified) | 29.4% |
| CCn1cnnc1CNC(=O)N1CCCC1 | -3.2% |
| CCn1c(Cn2cncn2)nnc1C1CCN(Cc2ccccn2)CC1 | 3.88% |
| COc1cc(NCc2ncc[nH]2)ccc1Br | 74.4% |
| CC(NCc1ccncc1)c1cc2c(cc1Br)OCCO2 (stereo unspecified) | 53.9% |
| Cc1nc(CN2CCC(O)(c3ccccc3F)CC2)c2ccccn12 | 23.9% |

| SMILES | INHIBITION |
| --- | --- |
| CCN(CC1CCOC1)C(=O)Cn1nnn(-c2cccs2)c1=O (stereo unspecified) | 12.8% |
| Cn1ccc(C(=O)N2CCCC(c3cc(O)n(C)n3)C2)n1 (stereo unspecified) | 36.4% |
| CC(=O)Nc1ccc(CNCc2ccc(CS(C)(=O)=O)cc2)cc1 | 38% |
| CCc1cnc(CN(C)C2CCN(CC(=O)Nc3cc(C)on3)C2)o1 (stereo unspecified) | -32% |
| O=S(=O)(CCCN1CCCC1Cn1cccn1)c1ccccc1 (stereo unspecified) | 24% |
| CCc1noc(C)c1C(=O)N1CCC(c2[nH]ncc2S(C)(=O)=O)C1 (stereo unspecified) | 35.2% |
| CC(NC(=O)CCOc1ccc(F)cc1)c1nnc2n1CCCCC2 (stereo unspecified) | 28.8% |
| O=C(c1ccncc1)N1C[C@@H]2CCN(c3cccnc3)C[C@@H]2C1 | 47.4% |
| COc1ccc(CNCc2ccnc(N3CCOCC3)c2)cc1OC | 27.1% |
| CNC(=O)c1cc2c(nc1N(C)C)CCN(c1ncc(F)cn1)CC2 | 50.3% |
| Cc1nc(NC(=O)c2c(-n3cnnn3)sc3c2CCC3)sc1C | 93.7% |
| COc1ccnc(N2CCC3(CCCN(C(C)C)C3=O)C2)n1 (stereo unspecified) | 48.8% |
| O=C(Cc1cccnc1)N1CCCC2(CCN(C3CCOCC3)C2)C1 (stereo unspecified) | -62.2% |
| CCS(=O)(=O)N1CCCC2(COCCN(c3cnccn3)C2)C1 (stereo unspecified) | 45.8% |
| CN(C)C(=O)CC1CC2(CCN(Cc3cccs3)CC2)c2ccccc21 (stereo unspecified) | 45.2% |
| Cc1noc(C)c1-c1ccnc(C2CCN(C3CCOCC3)CC2)c1 | 24.4% |
| Cc1cc(OCC(=O)NCc2ccc(F)cc2)nnc1C | -3.08% |
| COCC1CN(Cc2ccncc2)Cc2nn(CC3CC3)cc21 (stereo unspecified) | 29.9% |
| CCn1c(=O)c2sccc2n(CC(=O)Nc2cccc(Cl)c2)c1=O | 33.3% |
| O=C(c1cccnc1)N1CCCC(Cc2nccs2)C1 (stereo unspecified) | -9.27% |
| COCC1COCCC12CCN(C(=O)Cc1ccc(F)cc1)CC2 (stereo unspecified) | 0.542% |
| COc1ncccc1CNCc1c(C)nn(C)c1N1CCOCC1 | -10.1% |

| SMILES | INHIBITION |
| --- | --- |
| C=C(Cl)CN(C)C1CCN(CCc2ccccn2)CC1 | 35.9% |
| Cc1ncc(CN(C)c2nc3c(cnn3C(C)(C)C)c(=O)[nH]2)s1 | 30.8% |
| O=C(NCCC(=O)N1CCCc2ccccc21)c1c(O)cc(F)cc1F | 73.9% |
| CN(C)CC(Nc1nc(N)nc2c1CCNCC2)c1ccccc1 (stereo unspecified) | 72.7% |
| CC(C)(C)c1cnc(CNc2cccc(Cn3cnnc3)c2)o1 | -17.6% |
| O=C(Cn1nc(-c2ccc(F)cc2)oc1=O)NCCc1ccccc1 | 27.6% |
| COc1ccc(CNc2n[nH]c(C)n2)cc1 | 4.03% |
| O=C(NC[C@]1(O)CN(Cc2ccc(F)cc2)C[C@H]1O)c1ccccn1 | 18.9% |
| CCOc1ccc2c(c1)CN(Cc1nc3c(cnn3C)c(=O)[nH]1)CC2 | 48.2% |
| COc1ccc(CN(C)C(=O)NC(C)c2nncn2C)cc1F (stereo unspecified) | -24.7% |
| CN1CCN(CCOc2ccc(NC(=O)c3cnc[nH]3)cc2)CC1 | 1.04% |
| CCN1CCCC(c2cc(Nc3cnccn3)nc(C)n2)C1 (stereo unspecified) | -2.11% |
| COc1ccc(CN2CCC(c3cc(O)nc(C)n3)C2)c(F)c1 (stereo unspecified) | 21.9% |
| CC(C)c1nc(CN(C)C2CCN(Cc3nnc(C4CC4)o3)C2)no1 (stereo unspecified) | -25.9% |
| O=C1NC2(CCCN(C(=O)CCn3cncn3)C2)Oc2ccccc21 (stereo unspecified) | -5.279% |
| O=S(=O)(c1ccccc1)N1CCN(CCn2ccnc2)CC1 | -26.6% |
| Cc1noc(C)c1CN(C)C(=O)NC1CCC(O)CC1 (stereo unspecified) | 40.15% |
| Cc1cc(C(=O)NCc2cccnc2N(C)C)c(C)o1 | 26.3% |
| CCC(O)CN1CCN(C(=O)c2ccn(-c3ccccc3)n2)CC1 (stereo unspecified) | 2.3% |
| O=C(c1ccco1)N1CC[C@H]2C[C@@H](c3nccs3)O[C@@H]2C1 | -7.59% |
| CN(Cc1cscn1)Cc1cc2c(cc1Br)OCO2 | 31.9% |
| O=C(NCC1CC[C@@H]2[C@@H]1OCCN2Cc1cccs1)c1ccco1 (stereo partly specified) | 12.1% |

| SMILES | INHIBITION |
| --- | --- |
| CCn1ncc2c1CN(C(=O)Cc1ccccn1)CC2COC (stereo unspecified) | 18.3% |
| CC(C)(C(=O)N1CCC(CS(N)(=O)=O)CC1)c1ccccc1F | 17.9% |
| Cn1ccnc1-c1nccn1C[C@@H]1CCCN2CCCC[C@H]12 | 12% |
| Cc1noc(C)c1-c1nc(C2CCCNC2)ccc1CO (stereo unspecified) | -15.3% |
| CCCn1cc(-c2cc(C(=O)N(C)C)c3ccc(OC)cc3n2)cn1 | 29.85% |
| NC(=O)CCn1cc(CNCCCc2ccccc2O)c2ccccc21 | 88.5% |
| O=C(Cc1ccccn1)N1CCC2(CC1)CN(CC1CC1)C(=O)CO2 | 15.3% |
| c1cnc(N2CCC(OCCN3CCCCC3)C2)nc1 (stereo unspecified) | 40.6% |
| Cc1cnn(C2CN(Cc3nc(-c4ccsc4)no3)C2)c1 | 15.5% |
| CCc1ccc(CN2CCN(c3ccc(C#N)cc3)C(=O)C2)nc1 | 62.4% |
| CCC(c1nc(C(C)C)nn1-c1ccncc1C)n1cccn1 (stereo unspecified) | 57.2% |
| Cn1ccc(C(=O)N2CCN(CC(O)C(C)(C)C)CC2)cc1=O (stereo unspecified) | 25.6% |
| CC(C)(C)c1cc(NC(=O)C2CCCO2)n(-c2ccccn2)n1 (stereo unspecified) | 52.5% |
| CC(C)Oc1cccc(F)c1C(C(=O)O)N1CCCN(C)CC1 (stereo unspecified) | 28.2% |
| CCc1cc(CNC(=O)C2CCCN(C(=O)NCC(C)C)C2)[nH]n1 (stereo unspecified) | 22.5% |
| CN(Cc1ccoc1)C(=O)Cn1ncc(N(C)C)cc1=O | 50.5% |
| CCOCC1CN(C(=O)c2cnccn2)Cc2cnn(CC3CC3)c21 (stereo unspecified) | 6.6% |
| COCCN1CCC2(CCC1=O)CN(C1CCOCC1)CCN2C (stereo unspecified) | 17.8% |
